# Experimental data: PubChem BioAssay
# The source made the active and inactive calls. Unless noted, how the calls were made is not given here.
# Tests used:
# [1] = compounds binding Alexa647 anti-His antibody – biochemical, small-molecule microarray, 635 nm fluorescence, artefact control for SMM control protein annotation, primary screen (AID 1128); conditions: higher = more signal;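 further: score merges feature fluorescence with signal-to-noise for each printed compound spot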
# [2] = tested on: Human papillomavirus type 1a E7 protein (residues 1-88); test: HPV1a E7 small-molecule binders, primary screen, biochemical, small-molecule microarray, residues 1-88, 635 nm (AID 1129); conditions: small-molecule microarray binding, fluorescence 635 nm; higher = more signal
# [3] = target: Focal adhesion kinase 1 (Homo sapiens) (UniProt Q05397); test: PTK2 protein binding on printed compound slides – biochemical, small-molecule microarray, 635/667 nm fluorescence, BSA, DTT, primary screen (AID 1130); conditions: 635 nm fluorescence, higher = more signal;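 further: composite of spot emission at 667 nm and signal to noise over triplicate slides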
# Sequence of Focal adhesion kinase 1 (Homo sapiens) (Q05397 whole entry, looked up): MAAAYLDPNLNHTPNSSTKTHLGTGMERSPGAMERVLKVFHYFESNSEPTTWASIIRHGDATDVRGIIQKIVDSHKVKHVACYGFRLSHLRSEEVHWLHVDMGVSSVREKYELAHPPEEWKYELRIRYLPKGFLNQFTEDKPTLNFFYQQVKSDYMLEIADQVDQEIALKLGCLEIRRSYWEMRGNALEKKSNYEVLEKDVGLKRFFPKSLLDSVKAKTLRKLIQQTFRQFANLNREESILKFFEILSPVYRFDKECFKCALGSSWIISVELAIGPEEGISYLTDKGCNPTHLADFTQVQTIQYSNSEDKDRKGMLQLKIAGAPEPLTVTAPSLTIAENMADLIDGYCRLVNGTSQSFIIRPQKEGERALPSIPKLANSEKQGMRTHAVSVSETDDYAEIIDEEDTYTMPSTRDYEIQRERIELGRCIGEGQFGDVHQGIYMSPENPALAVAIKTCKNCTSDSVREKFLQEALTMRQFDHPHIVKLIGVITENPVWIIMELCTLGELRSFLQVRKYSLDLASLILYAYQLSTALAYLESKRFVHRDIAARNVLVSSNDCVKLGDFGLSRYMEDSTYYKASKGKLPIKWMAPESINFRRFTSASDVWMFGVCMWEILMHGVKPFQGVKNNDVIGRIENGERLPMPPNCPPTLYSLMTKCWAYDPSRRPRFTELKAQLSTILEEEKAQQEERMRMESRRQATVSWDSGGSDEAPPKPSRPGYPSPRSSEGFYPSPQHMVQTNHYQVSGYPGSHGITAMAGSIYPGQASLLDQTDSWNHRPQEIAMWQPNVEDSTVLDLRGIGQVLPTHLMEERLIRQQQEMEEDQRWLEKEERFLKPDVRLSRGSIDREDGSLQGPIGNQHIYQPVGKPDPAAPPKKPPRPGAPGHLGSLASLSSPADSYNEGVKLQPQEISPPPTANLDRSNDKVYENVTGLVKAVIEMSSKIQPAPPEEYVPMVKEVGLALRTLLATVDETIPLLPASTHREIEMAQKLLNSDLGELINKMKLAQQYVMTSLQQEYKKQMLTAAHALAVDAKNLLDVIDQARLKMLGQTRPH
# [4] = tested on: Fibrinogen (Alexa647-labelled); test: Alexa647-fibrinogen binding to printed small molecules – biochemical, small-molecule microarray, 635/667 nm fluorescence, artefact control for SMM control-protein annotation, profiling panel (AID 1131); conditions: fibrinogen-A647 binding fluorescence, higher = more signal;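 further: z-score merges 667 nm fluorescence with per-spot signal-to-noise over triplicate slides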
# [5] = target: Follistatin (Homo sapiens) (UniProt P19883); test: FST protein binding to printed compounds – biochemical, small-molecule microarray, 635/667 nm fluorescence, primary screen (AID 1132); conditions: 635 nm fluorescence, higher = more signal
# Sequence of Follistatin (Homo sapiens) (P19883 whole entry, looked up): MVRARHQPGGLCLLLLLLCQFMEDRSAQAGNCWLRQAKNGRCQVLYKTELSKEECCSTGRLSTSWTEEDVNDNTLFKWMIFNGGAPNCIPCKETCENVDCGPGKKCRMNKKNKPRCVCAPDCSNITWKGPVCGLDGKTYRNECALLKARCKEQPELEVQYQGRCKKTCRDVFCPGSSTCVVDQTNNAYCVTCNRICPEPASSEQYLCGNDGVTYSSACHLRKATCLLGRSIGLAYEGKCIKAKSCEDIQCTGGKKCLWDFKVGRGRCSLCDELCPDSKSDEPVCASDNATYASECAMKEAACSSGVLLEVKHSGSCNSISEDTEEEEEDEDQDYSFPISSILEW
# [6] = target: Fibroblast growth factor 2 (Homo sapiens) (UniProt P09038); test: basic fibroblast growth factor binding to printed compounds – biochemical, small-molecule microarray, 635/667 nm fluorescence, primary screen (AID 1133); conditions: FGF2, fluorescence 635/667, higher = more signal
# Sequence of Fibroblast growth factor 2 (Homo sapiens) (P09038 whole entry, looked up): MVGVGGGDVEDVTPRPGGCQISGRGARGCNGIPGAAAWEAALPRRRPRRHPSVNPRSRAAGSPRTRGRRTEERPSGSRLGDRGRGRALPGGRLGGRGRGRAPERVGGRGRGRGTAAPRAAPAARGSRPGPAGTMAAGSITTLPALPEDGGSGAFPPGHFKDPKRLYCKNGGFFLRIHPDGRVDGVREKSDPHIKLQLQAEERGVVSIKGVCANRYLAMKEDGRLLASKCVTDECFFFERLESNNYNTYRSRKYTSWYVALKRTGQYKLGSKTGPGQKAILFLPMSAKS
# [7] = JC-1 mitochondrial potential readout, lung cancer cells – cell-based, A549, JC-1 fluorescence, basal, 24 h, 100 nL, profiling panel (AID 1138); conditions: higher = more signal;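 further: A549 lung adenocarcinoma cells under basal conditions with no added stimulus; test concentration not given here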
# Lefty1 = Lefty1 protein binding to printed compounds – biochemical, small-molecule microarray, 635/667 nm fluorescence, primary screen (AID 1139); conditions: fluorescence 635/667, higher = more signal
# [8] = tested on: wheat germ agglutinin (Triticum aestivum), Alexa647-labelled; test: Alexa647-WGA lectin binding to printed small molecules – biochemical, small-molecule microarray, 635/667 nm fluorescence, artefact control for SMM control-protein annotation, profiling panel (AID 1140); conditions: WGA-A647 binding, 635 nm fluorescence, higher = more signal;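 further: score merges 667 nm feature emission with signal to noise over triplicate slides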
# [9] = target: Luciferin 4-monooxygenase (Photinus pyralis) (UniProt P08659); test: inhibition of purified Photinus pyralis luciferase – biochemical, luminescence, purified enzyme, 2006 set, primary screen (AID 1141); conditions: purified firefly luciferase, SteadyGlo luminescence, 30 min; higher = more signal, called active from +8 up or from −8 down;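 further: cell-free assay with purified firefly luciferase at 100 ng per well in PBS; test concentration not given here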
# Sequence of Luciferin 4-monooxygenase (Photinus pyralis) (P08659 whole entry, looked up): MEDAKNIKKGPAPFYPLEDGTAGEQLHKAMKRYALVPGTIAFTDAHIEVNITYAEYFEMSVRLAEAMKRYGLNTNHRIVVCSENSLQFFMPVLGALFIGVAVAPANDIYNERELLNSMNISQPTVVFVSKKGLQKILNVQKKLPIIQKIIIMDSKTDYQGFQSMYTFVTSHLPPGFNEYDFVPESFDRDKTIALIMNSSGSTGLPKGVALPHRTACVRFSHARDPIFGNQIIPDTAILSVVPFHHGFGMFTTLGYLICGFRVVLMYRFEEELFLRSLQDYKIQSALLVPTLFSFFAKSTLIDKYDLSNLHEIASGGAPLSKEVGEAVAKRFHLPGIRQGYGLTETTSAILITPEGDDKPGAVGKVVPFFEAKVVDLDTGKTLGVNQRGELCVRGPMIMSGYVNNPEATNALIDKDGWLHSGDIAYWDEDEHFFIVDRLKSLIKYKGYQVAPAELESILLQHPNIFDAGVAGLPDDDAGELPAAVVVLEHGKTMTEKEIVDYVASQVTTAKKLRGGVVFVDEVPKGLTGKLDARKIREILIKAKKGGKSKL
# [10] = tested on: Wnt5a (protein binding on small-molecule microarray); test: small molecules binding Wnt5a protein – biophysical, small-molecule microarray, 635/667 nm fluorescence, primary screen (AID 1142); conditions: 635 nm fluorescence, higher = more signal;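 further: fluorescence read at 667 nm with signal to noise per printed feature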
# [11] = ATP-based viability of Huh7 replicon cells – cell-based, CellTiter-Glo luminescence, basal, 48 h, cytotoxicity control for HCV replication inhibitor project, primary screen (AID 1143); conditions: higher = more signal, called active from +8 up or from −8 down;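 further: Huh7 hepatoma cells carrying a hepatitis C replication reporter with no stimulus; test concentration not given here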
# [12] = Pseudomonas biofilm growth suppression – PAO1 strain, BacTiter-Glo luminescence, LB-PBS, primary screen (AID 1144); conditions: P. aeruginosa PAO1 biofilm, 12 h, higher = more signal
# [13] = basal CRE-LacZ reporter activity in PC12 – cell-based, unstimulated, primary screen (AID 1145); conditions: no forskolin, luminescence, 4.5 h, higher = more signal, called active from +8 up or from −8 down
# [14] = forskolin-driven CRE-LacZ activity in PC12 – cell-based, CRE-LacZ reporter, forskolin-stimulated, primary screen (AID 1146); conditions: luminescence, 4.5 h, higher = more signal, called active from +8 up or from −8 down;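 further: PC12 cells with 6xCRE LacZ reporter stimulated by forskolin 10 µM; beta-galactosidase reporter signal reflecting CREB driven transcription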
# [15] = target: Streptavidin (Streptomyces avidinii) (UniProt P22629); test: compounds binding control protein streptavidin – biophysical, small-molecule microarray, 635/667 nm fluorescence, artefact control for SMM compound annotation, primary screen (AID 1147); conditions: higher = more signal;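 further: signal reflects streptavidin binding to arrayed compounds as a control protein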
# Sequence of Streptavidin (Streptomyces avidinii) (P22629 whole entry, looked up): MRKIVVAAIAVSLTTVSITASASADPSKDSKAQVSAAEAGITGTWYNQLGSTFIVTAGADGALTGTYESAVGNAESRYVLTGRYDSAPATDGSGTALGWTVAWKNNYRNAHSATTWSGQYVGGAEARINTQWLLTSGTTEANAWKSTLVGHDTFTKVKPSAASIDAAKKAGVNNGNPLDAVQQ
# [16] = probe aInhba binding on compound microarray – biochemical, small-molecule microarray, 635/667 nm fluorescence, primary screen (AID 1148); conditions: higher = more signal;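 further: score merges 667nm spot fluorescence with signal-to-noise for antibody binding to printed compounds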
# Torsin-1A (Homo sapiens) [17] = target: Torsin-1A (Homo sapiens) (UniProt O14656); test: TOR1A wild-type binding on microarray – cell lysate, small-molecule microarray, lysate, 635/667 nm, primary screen (AID 1149); conditions: COS7 hTOR1A-WT lysate, 635 nm fluorescence, higher = more signal
# Sequence of Torsin-1A (Homo sapiens) (O14656 whole entry, looked up): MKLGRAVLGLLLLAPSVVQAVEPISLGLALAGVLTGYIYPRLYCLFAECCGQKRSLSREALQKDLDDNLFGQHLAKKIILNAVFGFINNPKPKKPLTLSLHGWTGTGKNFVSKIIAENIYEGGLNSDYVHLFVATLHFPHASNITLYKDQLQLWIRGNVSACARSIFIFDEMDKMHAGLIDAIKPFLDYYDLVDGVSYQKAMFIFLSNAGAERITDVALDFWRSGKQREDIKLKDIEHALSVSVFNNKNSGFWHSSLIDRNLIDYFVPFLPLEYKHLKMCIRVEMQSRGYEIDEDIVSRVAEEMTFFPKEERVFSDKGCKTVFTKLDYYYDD
# Torsin-1A (Homo sapiens) [18] = target: Torsin-1A (Homo sapiens) (UniProt O14656); test: torsin A mutant lysate binding on microarrays – cell lysate, small-molecule microarray, COS7 lysate, 635/667 nm fluorescence, primary screen (AID 1150); conditions: COS7 hTOR1A mutant lysate, 635 nm fluorescence, higher = more signal;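 further: score pools 667 nm emission and signal to noise measuring lysate protein binding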
# [19] = tested on: Sonic hedgehog protein (Shh); test: Sonic hedgehog microarray binding compounds – biochemical, small-molecule microarray, 635/667 nm fluorescence, primary screen (AID 1151); conditions: 635 nm fluorescence, higher = more signal;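 further: Shh protein binding to compounds spotted on small-molecule microarray slides; score combines spot fluorescence intensity with signal-to-noise across triplicate slides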
Compound,composite z-score [1],composite z-score [2],composite z-score [3],composite z-score [4],composite z-score [5],composite z-score [6],z-score [7],composite z-score (Lefty1),composite z-score [8],z-score [9],composite z-score [10],z-score [11],z-score [12],z-score [13],z-score [14],composite z-score [15],composite z-score [16],composite z-score (Torsin-1A (Homo sapiens) [17]),composite z-score (Torsin-1A (Homo sapiens) [18]),composite z-score [19]
CN(C)C(=O)[C@@]1(Cc2ccccc2N=[N+]=[N-])N=C(c2ccc(OCCCO)cc2)O[C@H]1c1ccccc1N=[N+]=[N-],1.85,1.19,0.921,0.887,1.01,-0.118,2.01,0.16,0.98,-2.25 (inactive),0.451,-3.76 (inactive),1.19 (inactive),1.19 (inactive),-1.97 (inactive),0.54,0.0028,0.761,0.776,-0.536
COC(=O)[C@@]1(Cc2ccccc2)[C@H]2c3cc(C(=O)N4CCCC4)n(Cc4ccc(OC(F)(F)F)cc4)c3C[C@H]2CN1C(=O)c1ccccc1,1.52,1.24,0.653,0.892,0.575,-0.65,0.989,-0.577,1.16,1 (inactive),1.01,-2.44 (inactive),0.0853 (inactive),2.49 (inactive),2.25 (inactive),1.64,1.08,-0.429,0.969,-1.44
COCCOC(=O)N1C(=O)[C@@]2(c3cc(C#CCCO)ccc31)[C@H](C(=O)NC[C@H](O)c1ccccc1)[C@H]1C(=O)O[C@H](c3ccccc3)[C@H](c3ccccc3)N1[C@@H]2c1ccccc1OCCO,-0.338,1.23,1.07,0.59,1.28,1.42,0.358,1.35,1.07,-1.02 (inactive),0.524,-1.34 (inactive),1.59 (inactive),-0.0607 (inactive),0.172 (inactive),0.562,0.413,1.19,0.597,1.35
COCCCNC(=O)[C@]1(Cc2ccccc2)N=C(c2ccc(OCCCO)cc2)O[C@@H]1c1ccccc1N=[N+]=[N-],0.36,1.22,-0.0142,0.977,1.25,0.401,-0.141,0.276,0.544,-4.67 (inactive),1.1,-5.91 (inactive),-1.57 (inactive),0.101 (inactive),-0.844 (inactive),0.607,-0.0136,1.04,1.04,-0.46
C=CCOC(=O)[C@H]1[C@@H]2C(=O)O[C@@H](c3ccccc3)[C@@H](c3ccccc3)N2[C@@H](c2ccc(OCCOC(=O)[C@H]3C[C@H]4C(=O)N[C@@H](CCCCN(C)C)C(=O)N4[C@H]3c3ccc(O)cc3)cc2)[C@]12C(=O)Nc1ccccc12,-0.127,1.13,0.806,-0.104,1.43,1.59,-0.58,1.5,0.0515,-0.552 (inactive),0.468,-1.73 (inactive),-0.063 (inactive),-0.122 (inactive),-0.322 (inactive),-0.0375,0.0748,0.539,0.674,1.42
